The results in this text go back to PubChem BioAssay (Tox21).

“And” between values parts separate entries of the source, which are not always exact repeats. Equal values may be shown once. Inconclusive results are not listed. A call without a number means that no potency is given here. Some compounds were tested as several samples or in several runs, with calls that do not always agree. The source made the active and inactive calls. Unless noted, the call rests on the fitted dose curve; in most records, active means well fitted curve in the direction sought with a large enough effect in the repeat runs; inconclusive means weak or mixed curves; inactive means no such curve, though single readings can be large; an effect the other way counts as inactive or inconclusive.

Chain of Estrogen receptor beta (Homo sapiens) (Q92731 whole entry, looked up): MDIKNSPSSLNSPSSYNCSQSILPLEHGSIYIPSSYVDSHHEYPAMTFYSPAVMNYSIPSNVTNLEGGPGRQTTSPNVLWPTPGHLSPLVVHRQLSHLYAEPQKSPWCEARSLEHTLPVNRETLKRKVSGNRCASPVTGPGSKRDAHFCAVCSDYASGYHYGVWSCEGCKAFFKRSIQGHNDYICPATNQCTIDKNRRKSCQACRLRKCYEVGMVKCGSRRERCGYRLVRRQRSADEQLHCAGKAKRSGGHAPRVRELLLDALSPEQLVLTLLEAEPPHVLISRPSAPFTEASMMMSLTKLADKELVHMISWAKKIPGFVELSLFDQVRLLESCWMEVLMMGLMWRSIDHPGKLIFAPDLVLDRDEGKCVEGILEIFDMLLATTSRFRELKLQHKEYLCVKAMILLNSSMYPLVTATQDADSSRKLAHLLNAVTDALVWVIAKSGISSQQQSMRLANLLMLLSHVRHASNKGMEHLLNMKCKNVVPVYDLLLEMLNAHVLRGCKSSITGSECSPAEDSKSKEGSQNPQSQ

The first assay has as its target Estrogen receptor beta (Homo sapiens) (UniProt Q92731). As to the kind of experiment: qHTS assay to identify small molecule antagonists of the estrogen receptor beta (ER-beta) signaling pathway (AID 1259378; active means well fitted inhibition curve with a large enough effect in the signal ratio in the repeat runs, not every such curve was filed as active; the % refers to the signal ratio). The conditions noted are these: ER-beta-UAS-bla HEK293T, beta-lactamase FRET ratio, 16 h; series mostly up to 92.4 µM. The gist of the method: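 Antagonist mode: compounds added to beta-lactamase reporter HEK293T ER-beta-UAS cells stimulated with E2 (1nM final), 16 hr at 37C. LiveBLAzer B/G FRET substrate, 2 hours room temperature, fluorescence read-out.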
For orientation: Quantitative high-throughput screening tests each substance at several concentrations.
For the molecule `Brc1c(NC2=NCCN2)ccc2nccnc12`, the outcome was inactive.

`C/C=C(\C)C#N`: the outcome was inactive.

As for `Nc1ccc(S(=O)(=O)Nc2ccnn2-c2ccccc2)cc1`, the activity, negative = inhibition was 0.746% [at 19 µM] (inactive).

Turning to `CCOC(=O)CCC(C)=O`, the result was inactive.

System in a further assay: not listed separately
As to the kind of experiment: qHTS assay to identify small molecule agonists of the androgen receptor (AR) signaling pathway in the presence of an antagonist - cell viability counter screen (AID 1259379).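 Further: MDA-kb2 human breast cancer cells carrying an MMTV luciferase reporter; nearly all actives have a fitted effect of over 25% in size.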 The conditions noted are these: MDA-kb2 viability, CellTiter-Fluor, 16 h; series mostly up to 92.4 µM. The gist of the method:
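In MDA-kb2 cells (human breast carcinoma, MMTV-luciferase), compounds at 15 concentrations plus 3.0uM nilutamide; 16 hr, 37C, 0% CO2; CellTiter-Fluor fluorescence read for viability.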
As to `CC(C)CNCC(C)C`, the Potency entry was “inactive”.

On to `CCCCCCCCCCCCCCCCC`, for which the Potency result was “inactive”.

In the case of `Oc1ccc(C2CNCCc3c2cc(O)c(O)c3Cl)cc1` (stereo unspecified), the Potency result is “inactive”.

Turning to `Brc1c(NC2=NCCN2)ccc2nccnc12`, the Potency result is “inactive”.

In the case of `COC(=O)NN`, the Potency entry is “inactive”.

Take `CCN1CCC[C@H]1CNC(=O)c1c(O)c(Cl)cc(Cl)c1OC`: the Potency result is “inactive”.

With `CC/C=C\CCOC(C)=O`, the Potency entry was “inactive”.

Consider `O=C1CCCCCCCCCCCN1`, for which the Potency entry is “inactive”.

Regarding `CCSC(=O)N(CC(C)C)CC(C)C`, the Potency result was “inactive”.

For the molecule `O=c1cc(-c2ccccc2)oc2ccccc12`, the Potency entry is “inactive”.

Take `OCCCC1CCCCC1`: the Potency result was “inactive”.

Turning to `CCn1ccnc1CC1COc2ccccc2O1` (stereo unspecified), the Potency entry was “inactive”.

As for `O=C(O)CCCl`, the Potency result is “inactive”.

For `CCC(C)S` (stereo unspecified), the activity change, negative = cytotoxicity was -0.314% [at 3.27 µM] (inactive).

On to `Cc1ccc(Cl)cc1Cl`, for which the Potency entry was “inactive”.

In the case of `CC(C)NCC(O)c1ccc(NS(C)(=O)=O)cc1` (stereo unspecified), the Potency entry was “inactive”.

As to `CCS(=O)(=O)c1ccc(OC)c(C(=O)OC)c1`, the Potency entry is “inactive”.

`C/C=C(\C)C#N`: the Potency result is “inactive”.

As to `Nc1ccccc1S(=O)(=O)O`, the Potency result was “inactive”.

As to `CCOC(=O)Nc1ccc(NCc2ccc(F)cc2)nc1N`, the Potency entry is “inactive”.

In the case of `CC[N+](C)(C)c1cccc(O)c1`, the Potency entry is “inactive”.

For `O=C(O)CCCc1ccccc1`, the Potency result is “inactive”.

Turning to `Nc1ccc(S(=O)(=O)Nc2ccnn2-c2ccccc2)cc1`, the activity change, negative = cytotoxicity is -0.249% [at 19 µM] (inactive).

As to `CC(C)=CCCC(C)CC(=O)O` (stereo unspecified), the Potency result was “inactive”.

As for `O=C1NC(=O)[C@@]2(CCOc3ccc(F)cc32)N1`, the Potency result is “inactive”.

Regarding `C=C(C)CS(=O)(=O)O`, the Potency entry is “inactive”.

Take `CC1=CC(C)C(C=O)CC1` (stereo unspecified): the Potency entry is “inactive”.

For the molecule `CCOC(=O)CCC(C)=O`, the Potency result was “inactive”.

As to `c1ccc(CC2=NCCN2)cc1`, the Potency result is “inactive”.

For `COc1c(N2C[C@@H]3CCCN[C@@H]3C2)c(F)cc2c(=O)c(C(=O)O)cn(C3CC3)c12`, the Potency result was “inactive”.

Consider `NC(CSCC(=O)O)C(=O)O` (stereo unspecified), for which the Potency entry is “inactive”.

Take `CCCCCCCCS(=O)(=O)Cl`: the Potency result is “inactive”.

On to `COC(=O)c1cc(C(=O)OC)cc(S(=O)(=O)O)c1`, for which the Potency result was “inactive”.

Regarding `COCCCOCCCOC`, the Potency result is “inactive”.

With `CN1CC(=O)NC1=N`, the Potency entry is “inactive”.

System in another assay: not listed separately
As to the kind of experiment: qHTS assay to identify small molecule agonists of the estrogen receptor beta (ER-beta) signaling pathway - cell viability counter screen (AID 1259380). Further: nearly all actives have a fitted effect of over 30% in size. As to conditions: ER-beta-bla HEK293T viability, CellTiter-Glo luminescence, 16 h; series mostly up to 92.4 µM. The procedure, abridged:
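Viability of ER-beta-UAS-bla HEK293T cells was determined by CellTiter-Glo luminescence following 16 hr treatment with test compounds at 37C.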
Turning to `CC(C)CNCC(C)C`, the Potency result was “inactive”.

As for `Oc1ccc(C2CNCCc3c2cc(O)c(O)c3Cl)cc1` (stereo unspecified), the Potency result is “inactive”.

With `COC(=O)NN`, the Potency entry was “inactive”.

`CCN1CCC[C@H]1CNC(=O)c1c(O)c(Cl)cc(Cl)c1OC`: the Potency entry was “inactive”.

For `CC/C=C\CCOC(C)=O`, the Potency entry was “inactive”.

Turning to `O=C1CCCCCCCCCCCN1`, the Potency result was “inactive”.

For `CCSC(=O)N(CC(C)C)CC(C)C`, the Potency entry was “inactive”.

With `O=c1cc(-c2ccccc2)oc2ccccc12`, the Potency result is “inactive”.

As for `OCCCC1CCCCC1`, the Potency result was “inactive”.

On to `CCn1ccnc1CC1COc2ccccc2O1` (stereo unspecified), for which the Potency result is “inactive”.

As to `O=C(O)CCCl`, the Potency result is “inactive”.

Regarding `CCC(C)S` (stereo unspecified), the activity change, negative = cytotoxicity was 4.81% [at 3.32 µM] (inactive).

Consider `Cc1ccc(Cl)cc1Cl`, for which the Potency result is “inactive”.

Turning to `Nc1ccccc1S(=O)(=O)O`, the Potency result is “inactive”.

With `CCOC(=O)Nc1ccc(NCc2ccc(F)cc2)nc1N`, the Potency entry was “inactive”.

As to `O=C(O)CCCc1ccccc1`, the Potency result is “inactive”.

As for `Nc1ccc(S(=O)(=O)Nc2ccnn2-c2ccccc2)cc1`, the activity change, negative = cytotoxicity was 9.8% [at 19 µM] (inactive).

Take `O=C1NC(=O)[C@@]2(CCOc3ccc(F)cc32)N1`: the Potency result was “inactive”.

Consider `C=C(C)CS(=O)(=O)O`, for which the Potency result was “inactive”.

Consider `c1ccc(CC2=NCCN2)cc1`, for which the Potency entry was “inactive”.

Take `COc1c(N2C[C@@H]3CCCN[C@@H]3C2)c(F)cc2c(=O)c(C(=O)O)cn(C3CC3)c12`: the Potency result is “inactive”.

`NC(CSCC(=O)O)C(=O)O` (stereo unspecified): the Potency entry is “inactive”.

For `CCCCCCCCS(=O)(=O)Cl`, the Potency entry was “inactive”.

In the case of `COC(=O)c1cc(C(=O)OC)cc(S(=O)(=O)O)c1`, the Potency result is “inactive”.

As to `COCCCOCCCOC`, the Potency result is “inactive”.

As to `CN1CC(=O)NC1=N`, the Potency result was “inactive”.

For another assay, the target named is Androgen receptor (Homo sapiens) (UniProt P10275). As to the kind of experiment: qHTS assay to identify small molecule agonists of the androgen receptor (AR) signaling pathway in the presence of an antagonist (AID 1259381; calls by dose curve; further: nearly all actives have a fitted effect of over 15% in size; further: potency means the concentration at half of the fitted maximal effect). The conditions noted are these: MDA-kb2 MMTV-luciferase, AR agonist + nilutamide, 16 h; series mostly up to 42.5 µM. The gist of the method: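 Here, 15-concentration compound series were pin-transferred onto MDA-kb2 MMTV-luciferase cells already dosed with nilutamide (3.0uM final). After 16hr at 37C, ONE-Glo was added and luminescence read 30min later at room temperature.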
Chain of Androgen receptor (Homo sapiens) (P10275 whole entry, looked up): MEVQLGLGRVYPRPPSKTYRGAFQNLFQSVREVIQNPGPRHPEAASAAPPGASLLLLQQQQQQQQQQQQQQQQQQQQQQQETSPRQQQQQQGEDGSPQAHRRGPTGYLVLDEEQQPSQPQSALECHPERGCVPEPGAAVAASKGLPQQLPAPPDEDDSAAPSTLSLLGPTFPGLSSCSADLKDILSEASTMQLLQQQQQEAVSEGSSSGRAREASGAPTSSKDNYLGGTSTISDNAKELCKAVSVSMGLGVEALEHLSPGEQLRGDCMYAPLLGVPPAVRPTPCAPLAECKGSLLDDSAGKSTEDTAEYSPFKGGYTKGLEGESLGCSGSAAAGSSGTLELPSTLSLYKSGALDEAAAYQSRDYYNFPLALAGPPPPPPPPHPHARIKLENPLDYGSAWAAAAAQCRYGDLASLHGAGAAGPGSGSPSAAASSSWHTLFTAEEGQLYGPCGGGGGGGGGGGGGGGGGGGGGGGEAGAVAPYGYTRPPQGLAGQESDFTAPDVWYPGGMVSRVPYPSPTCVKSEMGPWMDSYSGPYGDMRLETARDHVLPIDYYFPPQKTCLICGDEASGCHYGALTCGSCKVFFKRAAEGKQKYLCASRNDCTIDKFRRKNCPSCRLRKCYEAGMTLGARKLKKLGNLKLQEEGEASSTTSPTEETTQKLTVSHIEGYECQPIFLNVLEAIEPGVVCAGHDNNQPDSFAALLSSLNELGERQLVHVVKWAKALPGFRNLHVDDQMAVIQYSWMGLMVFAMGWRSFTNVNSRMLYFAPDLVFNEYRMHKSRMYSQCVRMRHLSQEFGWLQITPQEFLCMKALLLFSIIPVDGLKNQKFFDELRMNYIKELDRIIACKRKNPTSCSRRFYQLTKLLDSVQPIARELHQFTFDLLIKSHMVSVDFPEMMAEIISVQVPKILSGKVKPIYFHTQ
On to `CCSC(=O)N(CC(C)C)CC(C)C`, for which the Potency result is “inactive”.

As to `O=c1cc(-c2ccccc2)oc2ccccc12`, the Potency entry was “inactive and 4.3 µM (active)”.

Consider `CCn1ccnc1CC1COc2ccccc2O1` (stereo unspecified), for which the Potency result was “inactive”.

For `C=C(C)CS(=O)(=O)O`, the Potency entry is “inactive”.

Take `CN1CC(=O)NC1=N`: the Potency entry was “inactive”.

System in the next assay: not listed separately
As to the kind of experiment: qHTS assay to identify small molecule antagonists of the estrogen receptor beta (ER-beta) signaling pathway - cell viability counter screen (AID 1259382). Further: nearly all actives have a fitted effect of over 55% in size. As to conditions: ER-beta-UAS-bla HEK293T viability, CellTiter-Glo luminescence, 16 h; series mostly up to 92.4 µM. The procedure, abridged:
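Tox21 10K library tested in qHTS format on ER-beta-bla HEK293T cells stimulated with 1nM E2; 16 hr treatment at 37C. Same-well CellTiter-Glo luminescence served as the cell viability measure.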
Consider `CC(C)CNCC(C)C`, for which the Potency result is “inactive”.

Consider `Oc1ccc(C2CNCCc3c2cc(O)c(O)c3Cl)cc1` (stereo unspecified), for which the Potency entry was “inactive”.

For `Brc1c(NC2=NCCN2)ccc2nccnc12`, the Potency result was “inactive”.

For the molecule `COC(=O)NN`, the Potency result was “inactive”.

As for `CCN1CCC[C@H]1CNC(=O)c1c(O)c(Cl)cc(Cl)c1OC`, the Potency entry was “inactive”.

Regarding `CC/C=C\CCOC(C)=O`, the Potency entry is “inactive”.

For `O=C1CCCCCCCCCCCN1`, the Potency entry was “inactive”.

With `CCSC(=O)N(CC(C)C)CC(C)C`, the Potency entry was “inactive”.

As for `O=c1cc(-c2ccccc2)oc2ccccc12`, the Potency entry was “inactive”.

Turning to `OCCCC1CCCCC1`, the Potency result is “inactive”.

Take `CCn1ccnc1CC1COc2ccccc2O1` (stereo unspecified): the Potency entry was “inactive”.

Take `O=C(O)CCCl`: the Potency result is “inactive”.

Turning to `CCC(C)S` (stereo unspecified), the activity change, negative = cytotoxicity was 6.44% [at 3.27 µM] (inactive).

In the case of `Cc1ccc(Cl)cc1Cl`, the Potency entry was “inactive”.

Consider `CC(C)NCC(O)c1ccc(NS(C)(=O)=O)cc1` (stereo unspecified), for which the Potency result was “inactive”.

Turning to `CCS(=O)(=O)c1ccc(OC)c(C(=O)OC)c1`, the Potency result was “inactive”.

As to `C/C=C(\C)C#N`, the Potency result was “inactive”.

In the case of `CCOC(=O)Nc1ccc(NCc2ccc(F)cc2)nc1N`, the Potency entry is “inactive”.

For the molecule `CC[N+](C)(C)c1cccc(O)c1`, the Potency result is “inactive”.

On to `O=C(O)CCCc1ccccc1`, for which the Potency result is “inactive”.

With `Nc1ccc(S(=O)(=O)Nc2ccnn2-c2ccccc2)cc1`, the activity change, negative = cytotoxicity was 5.67% [at 19 µM] (inactive).

With `CC(C)=CCCC(C)CC(=O)O` (stereo unspecified), the Potency result was “inactive”.

For the molecule `O=C1NC(=O)[C@@]2(CCOc3ccc(F)cc32)N1`, the Potency entry was “inactive”.

Take `C=C(C)CS(=O)(=O)O`: the Potency result was “inactive”.

Turning to `CC1=CC(C)C(C=O)CC1` (stereo unspecified), the Potency entry was “inactive”.

As to `CCOC(=O)CCC(C)=O`, the Potency entry was “inactive”.

For the molecule `c1ccc(CC2=NCCN2)cc1`, the Potency entry was “inactive”.

For `COc1c(N2C[C@@H]3CCCN[C@@H]3C2)c(F)cc2c(=O)c(C(=O)O)cn(C3CC3)c12`, the Potency entry was “inactive”.

For `CCCCCCCCS(=O)(=O)Cl`, the Potency entry was “inactive”.

`COC(=O)c1cc(C(=O)OC)cc(S(=O)(=O)O)c1`: the Potency entry is “inactive”.

`COCCCOCCCOC`: the Potency entry is “inactive”.
